# Assay outcomes from PubChem.
# PostGolgi ctrl – yeast control strain growth, post-Golgi counter-screen. 98,000 tested, 5% active. efflux-deficient yeast background strain, growth absorbance A615, 16 h. inhibition, % at 10 µM
# CYP2C9 act – increases human cytochrome P450 2C9 activity | P11712 | recombinant CYP2C9, luciferin-H conversion, luminescence; hits give high values; factor 1 = untreated enzyme, 0 = blocked | activation factor at 5 µM | 96,000 tested, 1.4% active;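 active = activation factor of 2 or more for CYP2C9 at a 5 µM dose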;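 note: 0 = sulfaphenazole-blocked wells and 1 = vehicle-only wells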
# CYP2C19 activ – activators of human cytochrome P450 2C19; recombinant CYP2C19, luciferin-H EGE luminescence; hits give high values; 0 = fully inhibited enzyme, 1 = untreated enzyme; P33261; 96,000 tested, under 10 active; activation factor at 5 µM; AID 1025;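 active = activation factor of at least 2 at 5 µM in the primary screen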;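 note: 0 = wells with 2.5 mM tranylcypromine and 1 = vehicle-only wells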
# Target sequence (P33261 whole entry, looked up): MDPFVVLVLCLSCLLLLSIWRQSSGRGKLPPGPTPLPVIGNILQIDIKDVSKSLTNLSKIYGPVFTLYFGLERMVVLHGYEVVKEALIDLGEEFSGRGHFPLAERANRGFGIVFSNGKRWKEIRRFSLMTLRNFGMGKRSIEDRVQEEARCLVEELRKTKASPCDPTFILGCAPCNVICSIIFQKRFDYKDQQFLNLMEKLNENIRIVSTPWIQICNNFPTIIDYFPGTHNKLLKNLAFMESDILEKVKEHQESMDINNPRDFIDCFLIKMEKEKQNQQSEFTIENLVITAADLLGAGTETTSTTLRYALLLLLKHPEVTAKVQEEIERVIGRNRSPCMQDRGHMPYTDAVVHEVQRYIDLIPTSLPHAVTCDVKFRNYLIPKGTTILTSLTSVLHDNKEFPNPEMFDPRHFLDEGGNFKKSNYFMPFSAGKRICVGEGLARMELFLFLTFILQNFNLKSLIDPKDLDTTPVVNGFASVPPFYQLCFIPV
# CYP2C9 inhib – blocks human cytochrome P450 2C9; P11712; CYP2C9 Supersomes, luciferin-H conversion, luminescence; inhibition, % at 5 µM; 96,000 tested, 20% active;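 active = blocking of liver enzyme CYP2C9 beyond about 50% at 5 µM, limit read from the data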
# PostGolgi yeast – growth inhibition of a yeast mutant, post-Golgi transport screen | post-Golgi transport phenotypic cell assay | AID 739 | 98,000 tested, 0.9% active | inhibition, % at 10 µM;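 note: yeast cells grown in 1536-well plates; yeast grown about 18 h at 30C before absorbance read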
# CYP2C19 inh – inhibitors of human CYP2C19; CYP2C19 Supersomes, luciferin-H EGE luminescence, 30 min; inhibition, % at 5 µM; 96,000 tested, 21% active;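 active = CYP2C19 inhibition above a set limit at 5 µM in the primary screen, cut at about 50% in these data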;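 note: plate controls were negative control wells for no effect and 2.5 mM tranylcypromine positive control for full effect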
# * marks the source's active call; other numbers are inactive results; x = not tested or not shown. The list is not random: actives were taken first. Their share in the collection is about 32%. Cut-off read from the data, not from the text of the source, unless noted: active = inhibition above about 30%; inactive = the rest.
SMILES,PostGolgi ctrl,CYP2C9 act,CYP2C19 activ,CYP2C9 inhib,PostGolgi yeast,CYP2C19 inh
O=C(CCc1nc(-c2ccccc2)no1)NCCc1ccccc1,11,0.6,0.5,36,0,46
O=C(Nc1ccc(OCC(=O)N2CCC(Cc3ccccc3)CC2)cc1)c1ccco1,19,0.1,0.1,87*,0,95*
O=C(O)Cc1ccc2c(c1)N(S(=O)(=O)c1cccc(C(F)(F)F)c1)CC(C(=O)O)O2 (configuration not stated),4,1,1,3,-6,1
Cc1ccc(S(=O)(=O)N2CCCC2C(=O)OCc2ccco2)cc1 (configuration not stated),1,1.2,0.8,-17,21,24
Cc1cc(C)n(CCO)c(=O)n1,2,0.9,1,14,-6,2
Cc1cc(N2CCOCC2)n2nc(-c3cccc(F)c3)cc2n1,1,x,x,x,0,x
CNc1nc2ccccc2n1/N=C/c1cccc(OC)c1OC,8,1,0.9,2,7,13
COCCOC(=O)c1c(C)nc(SCC(=O)Nc2cccc3ccccc23)c(C#N)c1-c1ccco1,7,0.1,1,94*,-6,4
CN(C)CCCNC(=O)c1ccc(CN(c2ccccc2)S(C)(=O)=O)cc1,-2,0.4,0.8,64*,-13,21
COC(=O)c1[nH]c2ccc(C)cc2c1NC(=O)Oc1ccccc1,0,1,0.8,2,16,18
CCOc1ccc(OCC)c(NC(=O)C2CCN(S(=O)(=O)c3cccc4nonc34)CC2)c1,-1,0.9,0.9,11,-9,12
O=C(NCc1ccco1)C1CCC(N2C(=O)c3ccccc3C2=O)CC1 (configuration not stated),-14,0.6,0.8,38,9,24
CCOc1ccc2nc(SCC(=O)Nc3cc4c(cc3C(C)=O)OCO4)[nH]c2c1,18,0.3,0.4,72*,4,61*
CC(C)(C)N1CC(c2nc3ccccc3n2Cc2ccc(Cl)cc2)CC1=O (configuration not stated),7,0.1,0.3,93*,3,72*
Cc1cccc(N2C(=O)CC(Sc3nc(C)cc(C)n3)C2=O)c1 (configuration not stated),-5,0.8,0.6,15,-3,40
O=C(c1ccccc1)N1CCN(C(=O)C23CC4CC(CC(C4)C2)C3)CC1,1,1,0.7,2,-7,34
O=C(Cn1ncc2c(=O)oc3ccccc3c21)N1CCCc2ccccc21,-6,0.3,0.6,67*,4,43
Cc1cc(N2CCN(C(=O)c3ccco3)CC2)n2nc(-c3cccc(F)c3)cc2n1,47*,0.1,0.2,88*,-7,83*
CSc1ccccc1NC(=O)c1ccccc1N(Cc1ccccc1)S(C)(=O)=O,12,0.4,0.6,59*,-4,43
CC1=C(C(=O)Nc2ccc(C)cc2)C(c2ccc(N(C)C)cc2)NC(=O)N1 (configuration not stated),5,x,x,x,3,x
O=C1CC(C2CCCO2)C(=O)N1Cc1ccccc1 (configuration not stated),-4,1,0.5,3,-8,47
COc1ccc(-c2noc(CCC(=O)NCc3cccnc3)n2)cc1,-6,0.3,0.5,74*,13,50*
CCCCn1c(=O)[nH]c(=O)c2c1nc(COc1ccc(C#N)cc1)n2CCC,5,0.1,0.7,90*,12,25
O=C(NCc1cccs1)c1csc2ccccc12,9,1.3,0.1,-31,1,85*
CCNS(=O)(=O)c1ccc(CCC(=O)Nc2cc(Cl)ccc2Oc2ccccc2)cc1,9,0.2,0.4,82*,-2,64*
SMILES,PostGolgi ctrl,CYP2C9 act,CYP2C19 activ,CYP2C9 inhib,PostGolgi yeast,CYP2C19 inh
CCOC(=O)c1ccccc1NC(=O)c1ccc(F)cc1,8,1.1,1,-9,-6,-4
Clc1ccc(-n2ncc3c(NCc4cccs4)ncnc32)cc1,-13,x,x,x,-2,x
CN(C)c1ccc(NC(=O)Cn2ncn3c(cc4ccccc43)c2=O)cc1,-3,0.7,0.6,35,-19,36
CN1/C(=C\C(=O)c2ccco2)C(C)(C)c2ccccc21,23,0.4,0.8,56*,8,25
COc1ccc2[nH]c(=O)c(CNC3CCCCC3)cc2c1,-1,0.5,0.9,47,-2,14
CCOC(=O)C1CCCN(CC(=O)Nc2c(C(=O)OC)[nH]c3ccc(Cl)cc23)C1 (configuration not stated),39*,0.1,0.1,91*,-10,91*
CCCNC(=O)Cn1c(=O)oc2ccccc21,14,1.1,0.3,-6,39*,74*
CCOc1ccc2nc(C)cc(Nc3ccc4c(c3)OCCO4)c2c1,-4,0.9,0.7,12,-14,34
Cc1nnc(SCc2ccccc2C#N)n1-c1ccccc1,6,0.9,0.6,10,2,38
CN(Cc1nc(-c2ccncc2)no1)S(=O)(=O)c1ccc(Br)cc1,31*,0.1,0.1,93*,-7,89*
CCCCn1c(SCC(=O)N2CCC(C)CC2)nc2ccsc2c1=O,27,0.7,0.8,32,7,24
CCCc1cc2c(cc1NS(=O)(=O)c1ccc(CCNC(C)=O)cc1)OCO2,-1,0.6,0.2,40,-5,78*
CCOC(=O)CSc1nnc(CSc2nc3sc4c(c3c(=O)[nH]2)CCCC4)n1-c1ccccc1,11,0.3,0.3,70*,-5,74*
COc1ccc(N2CCN(C(=O)CN(c3cccc(Br)c3)S(C)(=O)=O)CC2)cc1,11,1.3,0.9,-29,5,5
NC(=O)c1ccc(OCC(F)(F)C(F)(F)C(F)(F)C(F)(F)C(F)(F)C(F)F)cc1,28,0.6,0.4,42,-10,55*
C=CCNC(=O)c1onc(CSc2ccccc2C)c1C(=O)O,6,0.5,1,46,-4,4
C=CCn1c(CNc2ccccc2)nnc1SCC(=O)N/N=C/c1ccccc1O,3,0.9,1,10,-2,-4
CCCn1c(SCC(=O)Nc2ccccc2N2CCCCC2)nc2c1c(=O)n(C)c(=O)n2C,22,0,0.2,98*,12,79*
O=C(c1ccc(COc2ccccc2Cl)o1)N1CCN(Cc2ccc3c(c2)OCO3)CC1,27,0.1,0.3,87*,-5,72*
Cc1ccc(-c2nsc3c(N4CCC(C(N)=O)CC4)ncnc23)cc1,8,0.8,1,16,-7,4
CCC1SC2=NC(C)=C(C(=O)OC)C(c3cccs3)N2C1=O (configuration not stated),9,0.6,0.1,44,4,90*
COc1ccc(OCC(=O)Nc2cccc(OC)c2)cc1,8,1.2,0.3,-19,3,71*
CCN(CC)CCN(C)Cc1ccc(Br)cc1,3,1,0.9,0,1,9
Cc1ccc(C(=O)N(c2ccccn2)C(C)c2ccco2)cc1 (configuration not stated),-2,0.7,0.2,29,1,80*
